Experimental data taken from the supplement of paper PMC9446081.
± gives the standard deviation of the averaged measurements.

These compounds were tested against MurC (UniProt C4ZRI6) (assay: relative enzymatic activity vs untreated control (fraction); higher = less inhibition). Details: 100 µM; incubation time: 2 h at 37 C.
Experimental: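 In vitro enzymatic inhibition assays (ProFoldin kits) for 12 purified essential E. coli enzymes or complexes, each treated with 218 active antibacterial compounds at 100 µM for 2 h at 37°C. Read-outs were fluorescence or absorbance (phosphate detection, dye binding), converted to activity via standard curves and expressed relative to untreated DMSO controls.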

Sequence of MurC (C4ZRI6 whole entry, looked up): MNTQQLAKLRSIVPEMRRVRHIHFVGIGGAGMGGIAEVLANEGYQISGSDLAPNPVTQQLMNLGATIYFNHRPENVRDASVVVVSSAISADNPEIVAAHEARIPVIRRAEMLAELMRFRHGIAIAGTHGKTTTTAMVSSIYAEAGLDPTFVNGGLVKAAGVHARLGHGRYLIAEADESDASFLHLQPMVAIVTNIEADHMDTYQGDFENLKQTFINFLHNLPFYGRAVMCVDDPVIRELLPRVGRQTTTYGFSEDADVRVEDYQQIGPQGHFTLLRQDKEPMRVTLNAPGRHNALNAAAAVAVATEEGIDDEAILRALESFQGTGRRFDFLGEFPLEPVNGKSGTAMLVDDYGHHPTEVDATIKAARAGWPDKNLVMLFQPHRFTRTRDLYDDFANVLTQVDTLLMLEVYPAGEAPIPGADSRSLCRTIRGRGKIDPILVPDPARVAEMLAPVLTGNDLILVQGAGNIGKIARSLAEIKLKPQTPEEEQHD

Row | Structure (SMILES) | relative enzymatic activity
1 | CN(C)C1C(O)=C(C(N)=O)C(=O)C2(O)C(O)=C3C(=O)c4c(O)ccc(Cl)c4C(C)(O)C3CC12.Cl (stereo unspecified) | 1.05 ± 0.02
2 | CC(C)(O/N=C(\C(=O)N[C@@H]1C(=O)N2C(C(=O)O)=C(C[N+]3(CCNC(=O)c4ccc(O)c(O)c4Cl)CCCC3)CS[C@H]12)c1csc(N)n1)C(=O)O | 0.83 ± 0.29
3 | C=CC1=C(C(=O)O)N2C(=O)C(NC(=O)C(=NO)c3csc(N)n3)C2SC1 (stereo unspecified) | 0.997 ± 0.02
4 | C=C1c2cccc(O)c2C(=O)C2=C(O)C3(O)C(=O)C(C(N)=O)=C(O)C(N(C)C)C3C(O)C12.Cl (stereo unspecified) | 1.079 ± 0.0059
5 | CCn1cc(C(=O)O)c(=O)c2cc(F)c(N3CCNCC3)nc21 | 0.948 ± 0.15
6 | Cl.O=C1CC2(CCCC2)CC(=O)N1CCCCN1CCN(c2ncccn2)CC1 | 1.073 ± 0.0016
7 | CC[C@@H](C)CCCCC(=O)N[C@@H](CCN)C(=O)N[C@H](C(=O)N[C@@H](CCN)C(=O)N[C@H]1CCNC(=O)[C@H]([C@@H](C)O)NC(=O)[C@H](CCN)NC(=O)[C@H](CCN)NC(=O)[C@H](CC(C)C)NC(=O)[C@@H](Cc2ccccc2)NC(=O)[C@@H](CCN)NC1=O)[C@@H](C)O | 1.03 ± 0.032
8 | NC[C@H]1OB(O)c2c(OCCCO)cccc21 | 0.977 ± 0.052
9 | CC(N)O.Cc1cc(CC(C)CC(C)(C)C)n(O)c(=O)c1 (stereo unspecified) | 1.11 ± 0.024
10 | CC1CCc2cc(F)cc3c(=O)c(C(=O)O)cn1c23 (stereo unspecified) | 1.01 ± 0.053
11 | CON=C(C(=O)N[C@@H]1C(=O)N2C(C(=O)O)=C(CSc3nc(=O)c(O)nn3C)CS[C@H]12)c1csc(N)n1 | 0.751 ± 0.23
12 | CCn1cc(C(=O)O)c(=O)c2cnc(N3CCNCC3)nc21 | 0.99 ± 0.052
13 | CNC1C(OC2C(OC3C(O)C(O)C(NC(=N)N)C(O)C3NC(=N)N)OC(C)C2(O)CO)OC(CO)C(O)C1O.O=S(=O)(O)O (stereo unspecified) | 1.1 ± 0.059
14 | CCN1CCN(C(=O)NC(C(=O)NC2C(=O)N3C(C(=O)O)=C(CSc4nnnn4C)CSC23)c2ccc(O)cc2)C(=O)C1=O (stereo unspecified) | 0.942 ± 0.1
15 | O=C1NCCN1c1ncc([N+](=O)[O-])s1 | 1.008 ± 0.01
16 | CCC(C)C1NC(=O)C(CCNCS(=O)(=O)[O-])NC(=O)C(NC(=O)C(CCNCS(=O)(=O)[O-])NC(=O)C(NC(=O)C(CCNCS(=O)(=O)[O-])NC(=O)CCCCC(C)C)C(C)O)CCNC(=O)C(C(C)O)NC(=O)C(CCNCS(=O)(=O)[O-])NC(=O)C(CCNCS(=O)(=O)[O-])NC(=O)C(C(C)CC)NC1=O.[Na+].[Na+].[Na+].[Na+].[Na+] (stereo unspecified) | 1.05 ± 0.03

Row | Structure (SMILES) | relative enzymatic activity
17 | CC1C(NC(=O)C(=NOC(C)(C)C(=O)O)c2csc(N)n2)C(=O)N1S(=O)(=O)O (stereo unspecified) | 1.016 ± 0.0098
18 | CCCCCCCCCCCCC[N+](C)(C)Cc1ccccc1.O.[Cl-] | 0.556 ± 0.086
19 | CO[C@@]12[C@@H]3N[C@@H]3CN1C1=C(C(=O)C(N)=C(C)C1=O)[C@@H]2COC(N)=O | 1.08 ± 0.11
20 | NC[C@H]1O[C@H](O[C@H]2[C@H](O)[C@@H](O[C@H]3O[C@H](CO)[C@@H](O)[C@H](N)[C@H]3O)[C@H](N)C[C@@H]2N)[C@H](N)C[C@@H]1O | 0.918 ± 0.078
21 | Cc1cc(O)c(C(=O)NC(C(=O)NC2C(=O)N3C(C(=O)O)=C(CSc4nnnn4C)CSC23)c2ccc(O)cc2)cn1 (stereo unspecified) | 0.971 ± 0.12
22 | Cn1sccc1=O | 0.969 ± 0.062
23 | COc1c(N2CCNC(C)C2)c(F)cc2c(=O)c(C(=O)O)cn(C3CC3)c12 (stereo unspecified) | 1 ± 0.027
24 | O=c1[nH]c(=O)n([C@H]2C[C@H](O)[C@@H](CO)O2)cc1F | 0.993 ± 0.019
25 | CON=C(C(=O)NC1C(=O)N2C(C(=O)[O-])=C(COC(C)=O)CSC12)c1csc(N)n1.[Na+] (stereo unspecified) | 0.961 ± 0.082
26 | CN1CCN(c2c(F)cc3c(=O)c(C(=O)O)cn(CCF)c3c2F)CC1 | 1.02 ± 0.011
27 | CN(C)c1ccc(O)c2c1C[C@H]1C[C@H]3[C@H](N(C)C)C(=O)C(C(N)=O)=C(O)[C@@]3(O)C(=O)[C@H]1C2=O | 0.99 ± 0.069
28 | CC(C)(C)CC(C)(C)c1ccc(OCCOCC[N+](C)(C)Cc2ccccc2)cc1.[Cl-] | 0.398 ± 0.28
29 | COC1(NC(=O)C(C(=O)[O-])c2ccc(O)cc2)C(=O)N2C(C(=O)[O-])=C(CSc3nnnn3C)COC21.[Na+].[Na+] (stereo unspecified) | 1.03 ± 0.046
30 | Nc1c2ccccc2nc2ccccc12 | 0.998 ± 0.044
31 | CN(C)c1ccc(O)c2c1C[C@H]1C[C@H]3[C@H](N(C)C)C(=O)[C@@H](C(N)=O)C(=O)[C@@]3(O)C(=O)[C@H]1C2=O | 1.11 ± 0.018
